GASC-1 inh – inhibitors of GASC-1 histone demethylase, primary screen, biochemical, fluorescence, DELFIA europium; Lysine-specific demethylase 4C (Homo sapiens), Q9H3R0; GST-JMJD2C(1-420) H3K9me3 demethylation; inhibition, % at 2.35 µM; 330,000 tested, 0.069% active; AID 2099, 2009;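 active = more than half of a compound's replicate wells show inhibition beyond 50%, single wells judged on their own value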;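 also: signal counts dimethyl H3K9 product captured on neutravidin plate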
Target sequence (Q9H3R0 1-420 limits assumed): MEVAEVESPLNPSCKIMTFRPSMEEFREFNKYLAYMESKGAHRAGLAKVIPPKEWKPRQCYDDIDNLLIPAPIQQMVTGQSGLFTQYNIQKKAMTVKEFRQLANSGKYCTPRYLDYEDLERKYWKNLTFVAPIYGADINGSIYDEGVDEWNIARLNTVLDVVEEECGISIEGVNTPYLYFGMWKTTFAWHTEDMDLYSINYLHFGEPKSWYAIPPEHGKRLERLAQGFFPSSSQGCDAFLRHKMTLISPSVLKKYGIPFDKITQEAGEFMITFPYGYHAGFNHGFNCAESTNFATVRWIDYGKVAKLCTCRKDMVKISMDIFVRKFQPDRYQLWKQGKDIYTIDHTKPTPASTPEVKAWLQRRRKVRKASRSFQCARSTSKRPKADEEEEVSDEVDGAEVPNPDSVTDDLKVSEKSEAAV
m5-HT2A agonist – mouse Htr2a agonists via beta-arrestin recruitment, primary screen, cell-based, luminescence. 360,000 tested, 0.66% active. CHO-K1 mHTR2A beta-arrestin complementation; percent of 30 µM serotonin response. activation, % at 7.6 µM;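 active = activation above a run cutoff, the mean activation of all tested compounds plus 3 SD, cut at about 14% in these data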
Exocytosis inh – LAMP-1 surface exposure blockers, TALL-104 cells – cell-based, flow cytometry, MLPCN library, primary screen; inhibition, % at 10 µM; 360,000 tested, 0.66% active; AID 651702, 2012; TALL-104 LAMP-1 surface exposure; cells stimulated with thapsigargin and PMA;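 active = inhibition above about 55%, limit read from the data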
V-ATPase pH – regulators of yeast V-ATPase proton pumping, primary screen, pHLuorin cytosolic pH fluorescence | response, % at 10 µM | S. cerevisiae | 350,000 tested, 0.37% active; in the data active = response mostly above about 7.3%, no sharp cut-off; inactive = mostly below about 5.4%; also: actives read high
MEX-5 binding – MEX-5 zinc finger RNA-binding disruptors – biochemical, C. elegans, fluorescence polarization, MLPCN library, primary screen; AID 1832, 2009; activity score (negative = inhibition of binding), % at 10 µM; 300,000 tested, 0.38% active; Zinc finger protein mex-5 (Caenorhabditis elegans), Q9XUB2; MEX-5/FITC-TCR2 RNA binding; active compounds read low;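 active = inhibition past about -25% in most replicates, and total fluorescence under double the plate's negative control median, limit read from the data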
VLA-4 inh – inhibition in human VLA-4 binding assay, primary screen, VLA-4 allosteric modulator project, MLPCN library, flow cytometry, VLA-4 expressing cells; Integrin alpha-4 (Homo sapiens), P13612; 330,000 tested, 0.2% active; inhibition, % (about 7 µM as worked out from the volumes in the protocol); AID 2557, 2010; ligand binding flow cytometry; in the data active = inhibition above about 50%
OPRM1 ag – OPRM1 agonists via beta-arrestin recruitment, confirmation, counter-screen for mouse HTR2A agonist project, cell-based, luminescence, single concentration. U2OS OPRM1 beta-arrestin PathHunter; DMSO 0%, DAMGO 9.3 µM 100%. shares compounds with m5-HT2A agonist. activation, % at 9.3 µM. AID 624380, 2012. 2,300 tested, 5.3% active;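 active = mean activation above the mean of DMSO-only wells plus 3 SD, cut at about 0.5% in these data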
m5-HT2A ag conf – mouse HTR2A agonists, beta-arrestin recruitment, confirmation, cell-based, luminescence, CHO-K1 PathHunter, triplicate; shares compounds with m5-HT2A agonist; DMSO 0%, 30 µM serotonin 100%; activation, % at 7.6 µM; 2,300 tested, 19% active;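 active = mean activation across triplicates above the hit threshold derived in the original primary screen, cut at about 15% in these data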
Large screens that a line does not name were inactive (follow-up assays come after a bar, where shown). Sampled rows, rich in hits. Any-hit rate of the full collection: about 2.2%.

COc1ccc(C(C)(O)c2nc(-c3ccc(Cl)cc3)cs2)cc1 (stereo not given)	none (no result: GASC-1 inh, V-ATPase pH, MEX-5 binding, VLA-4 inh)
CNc1ccc(C(=O)c2ccccc2C(=O)O)cc1[N+](=O)[O-]	m5-HT2A agonist 19 | OPRM1 ag inactive | m5-HT2A ag conf inactive
CC1(C(=O)NS(=O)(=O)C2CC2)CCCN(C(=O)C2(c3ccc(Cl)cc3)CCCC2)C1 (stereo not given)	none (no result: GASC-1 inh, V-ATPase pH, MEX-5 binding, VLA-4 inh)
C[C@H](CO)N1C[C@H](C)[C@@H](CN(C)CC2CC2)Oc2c(NC(=O)Cc3ccccc3)cccc2C1=O	m5-HT2A agonist 16.3 (no result: MEX-5 binding) | OPRM1 ag inactive | m5-HT2A ag conf inactive
O=C(Nc1ccn(CCCN2CCN(c3ncccn3)CC2)c(=O)n1)OCc1ccccc1	m5-HT2A agonist 25.2 (no result: GASC-1 inh, MEX-5 binding, VLA-4 inh) | OPRM1 ag inactive | m5-HT2A ag conf 28.9
Cc1ccc(S(=O)(=O)NC(=O)Nc2ccc(F)c(F)c2)cc1	none
CCCCN(C(=O)C1CC(=O)N(CCc2ccc(OC)c(OC)c2)C1)c1c(N)n(CCCC)c(=O)[nH]c1=O (stereo not given)	none
C=C(C)c1cccc(C(C)(C)NC(=O)Nc2ccc(OC)nc2)c1	m5-HT2A agonist 45 | OPRM1 ag inactive | m5-HT2A ag conf 16
CC(C)Cn1c(N)c(C(=O)CSc2n[nH]c(N)n2)c(=O)n(C)c1=O	m5-HT2A agonist 25 (no result: GASC-1 inh, MEX-5 binding) | OPRM1 ag inactive | m5-HT2A ag conf inactive
CCn1ccnc1CNC(=O)C1CCC(=O)N(Cc2ccccc2F)C1 (stereo not given)	none
CCCc1cc(=O)[nH]c(SCC)n1	none (no result: V-ATPase pH)
CCCCN1C(=O)CC2CCOC21C (stereo not given)	m5-HT2A agonist 21 (no result: GASC-1 inh, MEX-5 binding, VLA-4 inh) | OPRM1 ag inactive | m5-HT2A ag conf inactive
COc1ccc(CC2(CO)CCN(C(C)COc3ccccc3)CC2)cc1 (stereo not given)	m5-HT2A agonist 20 | OPRM1 ag inactive | m5-HT2A ag conf 85
COCCCN1C(=O)C(=O)/C(=C(/O)c2ccc(S(=O)(=O)N3CCOCC3)cc2)C1c1ccc(C)cc1 (stereo not given)	m5-HT2A agonist 18 | OPRM1 ag inactive | m5-HT2A ag conf inactive
CCOc1ccc(CCNC(=O)COC(=O)Cn2nc(C)c([N+](=O)[O-])c2C)cc1OCC	none
Cc1c(NC(=O)COC(=O)C23CC4CC(CC(O)(C4)C2)C3)c(=O)n(-c2ccccc2)n1C	none
Cc1ccccc1-n1c(SCC(=O)Nc2ccccc2)nc2nc3c(cc2c1=O)CCCC3	none
CC(NC(=O)Cn1c(=O)oc2cc(S(=O)(=O)N3CCCC3)ccc21)c1ccccc1 (stereo not given)	m5-HT2A agonist 18.0 | OPRM1 ag inactive | m5-HT2A ag conf inactive
CCCCC1=C(C(=O)OCC)C(C(=O)OCC)Oc2ccccc21 (stereo not given)	none (no result: GASC-1 inh, MEX-5 binding, VLA-4 inh)
COc1cccc(-n2nnc3c(=O)n(Cc4cccc(C)c4)cnc32)c1	none
C[C@H](CO)N1C[C@H](C)[C@@H](CN(C)C(=O)Nc2ccc3c(c2)OCO3)Oc2ccc(NS(=O)(=O)c3ccccc3)cc2C1=O	m5-HT2A agonist 15.1 (no result: MEX-5 binding) | OPRM1 ag inactive | m5-HT2A ag conf inactive
CCSc1nnc(SCC(=O)Nc2cc(C)on2)s1	none (no result: MEX-5 binding)
COC(=O)[C@]12CCCCC=C1N(Cc1ccc(Cl)cc1Cl)C(=O)[C@H](CC(=O)NCC13CC4CC(CC(C4)C1)C3)C2	none (no result: GASC-1 inh, V-ATPase pH, MEX-5 binding, VLA-4 inh)
CC(C)(C)c1cc[n+](-c2[nH]c(=O)sc2/C=N/NC(=O)c2ccccc2[O-])cc1	none
CCCCCCN1C(=O)CC(NC(=O)OCC2c3ccccc3-c3ccccc32)C/C=C\C1C(C)C (stereo not given)	m5-HT2A agonist 16.0 (no result: GASC-1 inh, MEX-5 binding, VLA-4 inh) | OPRM1 ag inactive | m5-HT2A ag conf inactive

Screening data (PubChem)
